# Data taken from PubChem BioAssay AID1220 (Sanford-Burnham Center for Chemical Genomics, 2008).
# In all, about 190,000 compounds went through this assay and about 1,300 (0.68%) were called active. This excerpt belongs to a sample that is enriched for actives. Values without a mark were called inactive. Cut-off read from the data, not from the text of the source: active = inhibition above about 50%; inactive = the rest.
# Molecular target: Mannose-6-phosphate isomerase (Homo sapiens) (UniProt P34949)
# Test: MPI inhibition at elevated mannose 6-phosphate – biochemical, fluorescence intensity, high mannose 6-phosphate, primary screen (AID 1220)
# Settings: recombinant PMI enzyme, coupled fluorescence intensity; at 20 µM; hits give high values
# Chain of Mannose-6-phosphate isomerase (Homo sapiens) (P34949 whole entry, looked up): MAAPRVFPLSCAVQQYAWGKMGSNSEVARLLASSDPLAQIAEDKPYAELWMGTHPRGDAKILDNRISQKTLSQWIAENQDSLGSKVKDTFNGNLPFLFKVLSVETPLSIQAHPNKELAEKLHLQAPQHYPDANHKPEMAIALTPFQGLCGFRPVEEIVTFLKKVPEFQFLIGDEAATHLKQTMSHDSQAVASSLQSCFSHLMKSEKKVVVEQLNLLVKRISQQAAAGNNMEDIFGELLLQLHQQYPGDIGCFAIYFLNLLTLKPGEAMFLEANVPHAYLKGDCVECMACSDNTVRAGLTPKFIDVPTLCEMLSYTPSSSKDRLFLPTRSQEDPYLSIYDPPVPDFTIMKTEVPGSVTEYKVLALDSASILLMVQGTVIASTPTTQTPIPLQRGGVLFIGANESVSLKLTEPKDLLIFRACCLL
row,SMILES,inhibition
1,N#CC1=C2SCN(c3ccccc3)CN2C(=O)CC1c1ccccc1Cl (stereo not drawn),-41%
2,CCN1/C(=C/c2ccc3cc(C)ccc3[n+]2CC)Sc2ccccc21,-14.4%
3,CCOc1ccc2[nH]c(=O)c(CN(CCO)C(=O)c3ccccc3F)cc2c1,-1%
4,COCCNC(=O)C(C(=O)c1ccc(F)cc1)n1cc(C)ccc1=O (stereo not drawn),19.5%
5,CCOc1cc(CNc2ccc(N3CCOCC3)cc2)cc(Br)c1OCC,14.8%
6,O=C(O)C1C(c2ccccc2)C(C(=O)Oc2ccccc2)C1c1ccccc1 (stereo not drawn),-2.4%
7,COc1ccc(-c2cccc(C(=O)NCC(=O)O)c2)cc1,2.2%
8,COc1cc(OC)c(C2CC(=O)N3CN(c4ccccc4C)CSC3=C2C#N)cc1OC (stereo not drawn),-1.4%
9,c1cncc(-c2nn[nH]n2)c1,-12.1%
10,Cc1cc(C)n(C(=O)CCCCCC(=O)n2nc(C)cc2C)n1,-6.2%
11,CC(=C1C2C=CC1C1C(=O)NC(=O)C21)c1ccccc1 (stereo not drawn),3.8%
12,O=C(NCCN1CCOCC1)c1cc2cc(Br)ccc2oc1=O,9.2%
13,Cc1ccc2ncccc2c1N,63.7% (active)
14,COc1ccc(CN2CCN(Cc3ccc(C)cc3)C(CCO)C2)cc1OC (stereo not drawn),-5.7%
15,Cc1ccccc1CN(C)CC(=O)Nc1c(C)cccc1C(C)C,0.5%
16,O=C(NCc1ccco1)C(=O)NCC1OCCCN1S(=O)(=O)c1ccccc1 (stereo not drawn),-6.2%
17,O=[N+]([O-])c1ccc(Oc2cccc3cccnc23)c([N+](=O)[O-])c1,11.4%
18,CCOC(=O)c1cc2occc2n1CC(=O)Nc1ccc(OC)cc1OC,9%
19,COc1cc(CN2CCC(C(=O)NC3CCCC3)CC2)cc(OC)c1O,63.9% (active)
20,O=C(O)C1CC=CCC1C(=O)Nc1cccc(C(=O)N2CCCCC2)c1 (stereo not drawn),-20.1%
21,Fc1ccccc1N1CCN(c2nnnn2-c2ccccc2)CC1,-2.8%
22,Cc1cc(C)c(NC(=O)COC(=O)Cc2ccsc2)c(C)c1,-8.2%
23,CC(=O)OCCNc1cc(SCc2ccco2)c2nonc2c1[N+](=O)[O-],45.7%
24,CN(C)S(=O)(=O)c1cccc(-c2cn3ccccc3n2)c1,-10.7%
25,O=C1CC(N2CCN(c3ccccc3)CC2)C(=O)N1c1ccc2c(c1)OCO2 (stereo not drawn),-2%

row,SMILES,inhibition
1,OCCNCC(O)Cn1ccc2ccccc21 (stereo not drawn),12%
2,C=CCc1cccc(/C=N/NC(=O)CNc2ccccc2)c1O,-4.5%
3,COc1ccc(CNCC(O)(c2ccccc2)c2ccccc2)cc1OC,-0.4%
4,CC(C)(C)c1ccc(OCC(=O)N/N=C/c2ccsc2)cc1,54.9% (active)
5,COc1cc(CN2CCN(S(=O)(=O)c3ccc(NC(C)=O)cc3)CC2)cc(OC)c1O,50.8% (active)
6,Cc1ccc(O)c(C(=O)c2cnn(-c3ccccc3)c2)c1,12.6%
7,Cc1cc(C)cc(NC(=S)NCC2CCN(C(C)c3ccccc3)C2)c1 (stereo not drawn),-1.3%
8,O=C(COC(=O)c1ccncc1)Nc1cc(Cl)c(Cl)cc1Cl,3.3%
9,C=CCN(CC=C)C(=S)Nc1ccc(OC)c(OC)c1,20.1%
10,CCCn1c(C)cc(/C=C(\C#N)C(=O)OCC(=O)NC(=O)NC(C)(C)C)c1C,-3.7%
11,CC(=O)Nc1cc(OC(C)=O)c2nonc2c1OC(C)=O,78.3% (active)
12,CCCCN1C(=O)/C(=C(/C#N)C(N)=O)c2ccccc21,36.9%
13,Cc1ccc(S(=O)(=O)NCc2nc3ccccc3[nH]2)cc1,5%
14,N#CC(C#N)=Cc1cccn1-c1ccc(S(N)(=O)=O)cc1,0%
15,O=C(N/N=C/c1ccc(-c2cccc([N+](=O)[O-])c2)o1)[C@H]1C[C@@H]1c1ccccc1,8.6%
16,CCOC(=O)/C(=C/c1ccc(OC(=O)c2ccncc2)cc1)C(C)=O,61.4% (active)
17,CCn1ncc(NC(=S)Nc2ccc3c(c2)OCO3)c1C(N)=O,57.3% (active)
18,O=C1C(Cl)=C(NCC2CCCO2)C(=O)N1c1ccccc1 (stereo not drawn),2.7%
19,COCCn1c(N)c(S(=O)(=O)c2cccs2)c2nc3ccccc3nc21,4.3%
20,CCCCN(C(=O)NC(=O)Nc1cccc(C)c1C)S(C)(=O)=O,-3.7%
21,CSc1ccccc1NC(=O)C(=O)c1c[nH]c2ccccc12,-2.7%
22,COc1ccccc1C(=O)Nc1cc2cc(Cl)ccc2oc1=O,-8%
23,Nc1[nH]nc2nc(NCc3ccccc3)c3c(c12)CCN(Cc1ccccc1)C3,3.5%
24,CC(=O)N/N=C/c1c(C)[nH]n(-c2ccccc2)c1=O,7.9%
25,COc1ccc(OC)c(C2CC(=O)N3CN(c4ccccc4)CSC3=C2C#N)c1 (stereo not drawn),-38.7%

row,SMILES,inhibition
1,COc1cc(CN2CCNC(=O)C2CC(=O)N2CCCCO2)cc(OC)c1 (stereo not drawn),52% (active)
2,Cc1cc(/C=C2\NC(=O)N(Cc3ccc(Cl)cc3)C2=O)c(C)n1C,-58.7%
3,O=c1[nH]cnc2c([N+](=O)[O-])cccc12,-12.2%
4,Cc1ccc(SC(C)C(=O)NCc2ccncc2)cc1 (stereo not drawn),11.4%
5,O=C(CSc1nnc2ccccn12)Nc1ccc2c(c1)OCO2,13.7%
6,CCCc1nnc2c(N(C)S(=O)(=O)c3ccccc3)nc3ccccc3n12,4.2%
7,Cc1ccc(OCCOc2cccc3ccc(C)nc23)c([N+](=O)[O-])c1,55% (active)
8,CCOC(=O)c1cc(CC)sc1NC(=O)CC1Sc2ccc(C(F)(F)F)cc2NC1=O (stereo not drawn),-5.2%
9,CCCCOc1ccc(C(=S)N2CCC(C(N)=O)CC2)cc1,9.1%
10,CC1=CC(C)(C)Nc2ccc(OC(=O)CN3C(=O)c4ccccc4C3=O)cc21,26.2%
11,CC1(C)CC(=O)C2=C(C1)OC(N)=C(C#N)C21CCN(C(=O)OCc2ccccc2)CC1,4.4%
12,O=C(Cn1nc(CNc2ccc(Cl)cc2)[n+]2c1CCCCC2)c1ccc(Br)cc1,9.2%
13,COc1ccc(NC(=O)c2ccc3snnc3c2)cc1,-1.3%
14,CC(=O)Nc1ccc(OCC(O)CN2CCN(c3cc(Cl)ccc3C)CC2)cc1 (stereo not drawn),-2%
15,Cc1ccccc1CSCC(=O)c1c(N)n(C)c(=O)n(C)c1=O,6.8%
16,Cc1c2cnn(-c3ccccc3)c(=O)c2c(C)n1CCCC(=O)N1CCN(c2ncccn2)CC1,-2.5%
17,O=C(NNc1cc(N2CCOCC2)nc(N2CCOCC2)n1)c1ccc(Cl)c(Cl)c1,48.8%
18,COC(=O)C1=C(C)N(Cc2ccco2)C(=O)/C1=C\c1ccc(N(C)C)cc1,19.7%
19,COc1ccc(C(C(=O)Nc2ccc3c(c2)OCO3)N(C)C(=O)Cc2c[nH]c3ccccc23)cc1 (stereo not drawn),18.8%
20,COc1ccc(NC(C)C(=O)Nc2cc(C(F)(F)F)ccc2N2CCOCC2)c(OC)c1 (stereo not drawn),24%
21,C(=N\Nc1nc2ccccc2[nH]1)/c1ccccn1,-33.9%
22,CS(=O)(=O)c1ccc2nc(N)sc2c1,6.1%
23,O=c1[nH]c2cc3c(cc2cc1CN(Cc1nnnn1CC1CCCO1)C1CCCC1)OCO3 (stereo not drawn),-6.2%
24,Cc1ccccc1Nc1c([N+](=O)[O-])ccc2c1=NC1(CCCCC1)N=2,38.7%
25,O=C(O)c1cccc(NS(=O)(=O)c2ccc3nnn(O)c3c2)c1,11.9%

row,SMILES,inhibition
1,O=C(NCc1ccccc1)C1=C[C@@H](c2csc3ccccc23)C[C@@H](OCCCCO)O1,53.8% (active)
2,Cc1c(NC(=O)CN2CCN(c3ccc(F)cc3)CC2)c(=O)n(-c2ccccc2)n1C,5.8%
3,COc1ccccc1NC(c1cccnc1)c1ccc2cccnc2c1O (stereo not drawn),51.7% (active)
4,CCOC(=O)CCC(NC(=O)CCCCCCCCC(=O)NC(CCC(=O)OCC)C(=O)OCC)C(=O)OCC (stereo not drawn),6.1%
5,O=C(NC(c1ccc(Cl)cc1)c1c(O)ccc2ccccc12)c1ccccc1 (stereo not drawn),27.6%
6,O=C(CNCc1ccccn1)Nc1cc(S(=O)(=O)N2CCCCC2)ccc1Cl,55.4% (active)
7,CCN1C/C(=C/c2ccc(OC)c(O)c2)C(=O)/C(=C/c2ccc(OC)c(O)c2)C1,36.6%
8,CC(C)C(=O)NC(c1ccc([N+](=O)[O-])cc1)c1c(O)ccc2ccccc12 (stereo not drawn),59.5% (active)
9,CCN(CC)c1ccc(C=Nc2ccc(C)cc2)c(O)c1,57% (active)
10,COc1ccc(NCc2ccc(OC)c(OC)c2)cc1,60.3% (active)
11,CN(C)CCCCOc1cccc(Br)c1,-14%
12,Oc1ccc(CN2CCc3ccccc3C2)c2cccnc12,47.9%
13,COc1ccc(C(=O)c2ccc(OC)c3cccc(O)c23)cc1OC,14.7%
14,Cc1ccc(N2C(=O)c3cccc(Oc4ccc(Cl)cc4)c3C2=O)c(C)c1,50.4% (active)
15,COc1ccc(CNC(=O)C(OC(=O)c2nsc(Cl)c2Cl)C(C)C)cc1 (stereo not drawn),14.4%
16,O=C1c2cccc3c(O)ccc(c23)C(=O)N1Cc1ccccc1,7.6%
17,Cn1c(SCC(=O)Nc2cccc(Br)c2)nnc1-c1cc2ccccc2o1,-14.1%
18,O=C(CCS(=O)(=O)Cc1ccc(Cl)cc1)NCCCN1CCOCC1,4.1%
19,CCC(Sc1ccc2nnc(-c3ccc(OC)c(OC)c3)n2n1)C(=O)O (stereo not drawn),-19.3%
20,COc1ccc(C(=O)OC2CCN(c3ncc(C(F)(F)F)cc3Cl)CC2)cc1,54.2% (active)
21,Cn1c(CNc2nc3ccccc3n2C)nc2ccccc21,3.4%
22,CCS(=O)(=O)N1Cc2ccccc2CC1C(=O)Nc1ncc(C)s1 (stereo not drawn),-7.1%
23,O=[N+]([O-])c1ccc2nc(NCCCO)nc(-c3ccccc3)c2c1,-39.7%
